Measured values from PubChem BioAssay (NCATS).
Results filed as inconclusive are left out. Entries that show only a call come without a potency. Values without a mark were called inactive. Calls of active or inactive are those of the source. Calls follow the shape of the full dose curve.

Molecular target: Atrial natriuretic peptide receptor 1 (Homo sapiens) (UniProt P16066)
Experiment: Natriuretic polypeptide receptor (hNpr1) antagonism - Pilot CMLD screen (AID 1347052);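 also: HEK293 cells with hNpr1 stimulated by hNppA peptide at 0.1 nM; cGMP level read as GloSensor luciferase luminescence after agonist stimulation; series mostly up to about 9.2 µM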

Sequence of Atrial natriuretic peptide receptor 1 (Homo sapiens) (P16066 whole entry, looked up): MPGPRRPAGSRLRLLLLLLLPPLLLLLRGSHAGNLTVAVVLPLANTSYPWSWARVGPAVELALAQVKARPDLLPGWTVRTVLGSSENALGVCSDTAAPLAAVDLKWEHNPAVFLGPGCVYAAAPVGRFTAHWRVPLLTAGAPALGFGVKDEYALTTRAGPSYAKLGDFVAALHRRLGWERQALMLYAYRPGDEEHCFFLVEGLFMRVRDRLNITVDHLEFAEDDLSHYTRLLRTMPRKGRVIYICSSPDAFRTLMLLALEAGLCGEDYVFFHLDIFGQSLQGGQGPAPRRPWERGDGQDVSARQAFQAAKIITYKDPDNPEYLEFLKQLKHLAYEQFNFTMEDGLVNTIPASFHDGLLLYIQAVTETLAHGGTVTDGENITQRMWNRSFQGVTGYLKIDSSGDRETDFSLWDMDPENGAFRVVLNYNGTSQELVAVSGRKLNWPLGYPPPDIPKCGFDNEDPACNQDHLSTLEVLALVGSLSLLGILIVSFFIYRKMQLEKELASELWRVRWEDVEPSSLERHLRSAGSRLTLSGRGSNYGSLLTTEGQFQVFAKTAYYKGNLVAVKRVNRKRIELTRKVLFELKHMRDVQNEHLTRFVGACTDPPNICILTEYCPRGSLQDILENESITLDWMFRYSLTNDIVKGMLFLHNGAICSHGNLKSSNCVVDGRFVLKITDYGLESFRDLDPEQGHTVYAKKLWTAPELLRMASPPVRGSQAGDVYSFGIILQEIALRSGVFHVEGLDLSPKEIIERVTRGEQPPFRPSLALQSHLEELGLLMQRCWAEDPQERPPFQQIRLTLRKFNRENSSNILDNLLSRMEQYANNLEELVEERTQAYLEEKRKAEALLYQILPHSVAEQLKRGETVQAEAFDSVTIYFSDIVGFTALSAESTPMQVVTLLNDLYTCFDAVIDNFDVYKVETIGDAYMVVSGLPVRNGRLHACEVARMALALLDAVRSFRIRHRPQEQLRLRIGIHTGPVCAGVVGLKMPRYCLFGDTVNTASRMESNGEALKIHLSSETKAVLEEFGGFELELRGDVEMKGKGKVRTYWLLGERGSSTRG

| SMILES | Potency |
| --- | --- |
| CC1=CC[C@@H](COc2ccccc2)O[C@@]2(C1)C(=O)N(Cc1ccc(F)cc1)c1cccc(Br)c12 | inactive |
| CCN1C(=NCc2cccc(Cl)c2)NC(c2cccc(C(F)(F)F)c2)C(C(=O)OC)=C1C (centres undefined) | inactive |
| COC1=C(C(=O)c2ccccc2)C(=O)[C@@]2(CC=C(C)C)C[C@H](C(=O)OCC(F)(F)F)C(C)(C)[C@@]1(CC=C(C)C)C2=O | inactive |
| C[C@H]1CC[C@H]2C(=O)N(Cc3cccc([N+](=O)[O-])c3)C[C@H](O)CN2[C@H]1c1cccc(Br)c1 | inactive |
